High-throughput results (PubChem)
ELG1 genotox: qHTS screen for small molecules that induce genotoxicity in human embryonic kidney (HEK293T) cells expressing luciferase-tagged ELG1; AID 504466, 2011; Potency, µM (series often up to 46 µM), inactives show at the highest dose activity change, positive = activation, usual class: activators; HEK293T ELG1-luciferase reporter, luminescence, 16 h; 1.3% of 330,000 active; further: % of control where 0% means no effect; nearly all actives have a fitted effect of over 60% in size
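Quantitative HTS format in 1536-well plates. HEK293T ELG1-luciferase reporter cells receive test compound and are incubated 16 hr at 37 °C, 5% CO2; ONE-Glo added, 30 min room temperature, then luminescence read.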
FLuc counter: qHTS profiling assay for firefly luciferase inhibitor/activator using purifed enzyme and Km concentrations of substrates (counterscreen for miR-21 project); Luciferin 4-monooxygenase (Photinus pyralis), P08659; 6.9% of 360,000 active; AID 588342, 2011; Potency, µM (top dose mostly 57.5 µM), inactives show at the top dose activity change, negative = inhibition, usual class: inhibitors; purified FLuc, Km substrates, luminescence inhibition;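 further: plate controls were vehicle for no effect and reference inhibitor for full effect; nearly all actives have a fitted effect of over 55% in size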
Target sequence (P08659 whole entry, looked up): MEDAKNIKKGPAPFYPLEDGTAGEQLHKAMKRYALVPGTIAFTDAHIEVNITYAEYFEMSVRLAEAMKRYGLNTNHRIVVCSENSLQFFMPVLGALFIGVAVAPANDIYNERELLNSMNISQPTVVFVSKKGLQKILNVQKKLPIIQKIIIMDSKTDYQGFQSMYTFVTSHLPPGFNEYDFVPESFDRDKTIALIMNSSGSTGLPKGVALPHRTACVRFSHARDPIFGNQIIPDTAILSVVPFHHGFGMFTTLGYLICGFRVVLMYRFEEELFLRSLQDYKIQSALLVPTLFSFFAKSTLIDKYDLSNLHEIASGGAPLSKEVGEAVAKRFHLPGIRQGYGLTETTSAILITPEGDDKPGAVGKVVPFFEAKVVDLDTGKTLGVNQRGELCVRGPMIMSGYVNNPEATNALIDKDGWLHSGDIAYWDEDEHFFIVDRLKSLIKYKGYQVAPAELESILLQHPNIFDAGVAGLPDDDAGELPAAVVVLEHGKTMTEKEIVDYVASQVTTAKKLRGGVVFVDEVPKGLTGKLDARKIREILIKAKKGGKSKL
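Biochemical qHTS of compounds, final roughly 60 µM downward over six points, against 10 nM purified firefly luciferase using Km concentrations of substrates (10 uM D-luciferin, 10 uM ATP) in Tris acetate pH 7.5 buffer; luminescence output.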
ELG1 DNA repair: qHTS screen for small molecules that inhibit ELG1-dependent DNA repair in human embryonic kidney (HEK293T) cells expressing luciferase-tagged ELG1 | AID 504467, 2011 | Potency, µM (top dose mostly 46.1 µM), for inactives: top-dose activity change, negative = inhibition, hits mostly inhibitors | 2.3% of 330,000 active | HEK293T ELG1-luciferase reporter, luminescence, 16 h; DNA damage induced by 5-fluorouridine; further: on the % scale 0 is the no-effect control and ±100 the full control effect; nearly all actives have a fitted effect of over 55% in size
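Luminescence from the luciferase reporter, measured 30 min after ONE-Glo reagent at room temperature, was the read-out. Beforehand, 2,000 cells per well were exposed for 16 hr at 37 °C to 5-fluorouridine together with compound or vehicle.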
Rab9 prom act: qHTS Assay for Rab9 Promoter Activators; Huh7 Rab9 promoter-luciferase reporter, luminescence, 24 h; AID 485297, 2010; 2.8% of 320,000 active; Potency, µM (doses to about 9.22 µM), without a hit: top-dose activation, negative = inhibition, usual class: activators; further: % of control where 0% means no effect; nearly all actives have a fitted effect of over 60% in size
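Rab9 promoter-driven luciferase in stably transfected Huh7 cells; 1500 cells/well rested 2 h, exposed to compound in DMSO for 24 h at 37 °C, 5% CO2. Luminescence read 10 min after adding luciferase reagent at ambient temperature.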
NPC1 promoter act: qHTS Assay for NPC1 Promoter Activators. Huh7 NPC1 promoter luciferase reporter, 24 h. Potency, µM (series often up to 9.22 µM), for the others: at the top dose activation, most hits filed as activators. 2.4% of 320,000 active; further: % of control where 0% means no effect; nearly all actives have a fitted effect of over 60% in size
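Luminescence from an NPC1 promoter-driven luciferase reporter in stably transfected Huh7 cells was measured after 24 h compound treatment at 37 °C, followed by 10 min ambient incubation with luciferase detection reagent.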
SMN2 splice enh: qHTS Assay for Enhancers of SMN2 Splice Variant Expression; 2.8% of 210,000 active; HEK293 SMN2-luciferase splicing reporter, luminescence, 30-36 h; Potency, µM (highest dose often 46.1 µM), without a hit: at the highest dose activity change, positive = activation, usual class: activators; AID 1458, 2008; further: % of control where 0% means no effect; nearly all actives have a fitted effect of over 55% in size
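HEK293 cells carry an SMN2 […]–luciferase reporter in which exon 7 inclusion puts luciferase in frame. Cells were plated 10-12 h before compound addition, then incubated 30-36 h at 37C. ONE-Glo luminescence was read; sodium butyrate at 4.5 mM final served as control.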
An asterisk follows results filed as active; u = inconclusive; x = no result shown; [ ] = dose if it differs, or a comment. An excerpt weighted towards active compounds, which were near 9.2% of everything screened. The call rests on the fitted dose curve; in most records, active means well fitted curve in the direction sought with a large enough effect; inconclusive means small, poorly fitted or top-dose-only effect, or another doubt; inactive means no such curve, though single readings can be large; an effect the other way counts as inactive or inconclusive. Potency means the concentration at half of the fitted maximal effect.

SMILES	ELG1 genotox	FLuc counter	ELG1 DNA repair	Rab9 prom act	NPC1 promoter act	SMN2 splice enh
COc1ccc(NC(=O)c2ccc3[nH]c(C)c(C)c3c2)cc1	14%	13µM*	u	u	20%	x
COc1cccc(-c2nn(-c3ccc(F)cc3)cc2C(=O)NCC2CCCO2)c1 (stereo unspecified)	-6%	17µM*	u	-2%	0%	x
O=C(COC(=O)C12CC3CC(CC(C3)C1)C2)NCCCc1ccccc1	1%	3%	2%	-1%	-6%	u
C=CCOc1ccc(/C=C(\C#N)C(=O)Nc2ccccn2)cc1	-1%[9.26 µM]	2.1µM*	0%	4%	1%	x
Cc1cc(C(=O)O)ccc1N/C=C1\CCCC(C)C1=O (stereo unspecified)	u	0.95µM*	u	u	u	u
CCOc1ccc2oc(C(=O)NC3CC(C)(C)NC(C)(C)C3)c(C)c2c1	6%	-3%	u	-3%	0%	-4%
CCOC(=O)c1ccc2[nH]c3c(c2c1)CCCC3	23µM*	11µM*	u	u	2.8µM*	x
Cc1cc(C(F)(F)F)c(C#N)c(N2CCOCC2)n1	0%	1%	7%	-2%	-3%	-10%
C/C(=N\NC(=O)c1ccc(NS(=O)(=O)c2cccs2)cc1)c1ccc(C(C)(C)C)cc1	0%	12µM*	u	-7%	0%	u
Cc1c(C)c2c(OCC(=O)NCc3ccccn3)cc3c(c2oc1=O)CCC(C)(C)O3	-2%	-8%	u	0%	4%	x
O=C1NC2(CCCCCC2)C(=O)N1Cc1c(F)cccc1Cl	-3%	-2%	-3%	0%	-1%	x
CC(C)OC(=O)NCCOC(=O)Nc1cccc(Cl)c1	-3%	-5%	-8%	7%	-6%	-34%
CCn1c(=O)cc(SCC(=O)NCc2ccc(Cl)cc2)c2ccccc21	x	-15%	x	x	x	x
CCOC(=O)N1CCC(N2C(=O)c3ccccc3C2Nc2ccc3c(C)cc(=O)oc3c2)CC1 (stereo unspecified)	5%	-1%	u	-4%	0%	28%
COc1cc(C(=O)N(Cc2cccnc2)c2nc3cc(C)c(C)cc3s2)cc(OC)c1OC	x	0%	x	x	x	x
Cc1ccc(NC(=O)c2ccc(OCC3CCCO3)cc2)nc1 (stereo unspecified)	u	4.8µM*	u	1µM*	1.8µM*	x
CCCC(=O)Nc1ccc(-c2nc3ncccc3o2)cc1	u	13µM*	u	2µM*	2.2µM*	x
CCCCCC(=O)Nc1cccc(C2=NOC3(C2)C[C@@H](C(N)=O)N(C(=O)c2cc([N+](=O)[O-])cc([N+](=O)[O-])c2C)C3)c1 (stereo partly specified)	-1%	-17%	u	-4%	-5%	x
S=C(c1ccc(OCc2ccccc2)cc1)N1CCCC1	u	19µM*	u	u	u	x
CCCCc1nnc(NC(=O)COc2ccc3c(C)cc(=O)oc3c2)s1	0%	-3%	-3%	-2%	-3%	x
COc1ccc(-c2nn(-c3ccccc3)cc2/C=N/NC(=O)c2ccc3c(c2)OCO3)cc1	-8%	u	u	3%	1%	25%
Cc1cccc(NC(=O)c2ccc(N(C)C3CCCCC3)c([N+](=O)[O-])c2)n1	-16%	11µM*	u	20%	26%	4%
CCOc1ccc(-c2nnc(NC(=O)Cc3ccc(OC)cc3)o2)cc1	5%	u	4%	8%	10%	x
CCOC(=O)CCNC(=O)Nc1ccc2nc(C)n(Cc3ccc(Cl)cc3)c(=O)c2c1	3%	1%	15µM*	4%	-2%	-13%
CCc1ccc(C(=O)Nc2ccc3nc(C)ccc3c2)cc1	u	5.4µM*	u	2.8µM*	3.5µM*	x
SMILES	ELG1 genotox	FLuc counter	ELG1 DNA repair	Rab9 prom act	NPC1 promoter act	SMN2 splice enh
CCOC(=O)c1cnc2ccc(C)cc2c1Sc1ccc(F)cc1	-2%	24µM*	0%	19%	10%	-7%
CN(C)S(=O)(=O)c1ccc(NC(=S)NC(=O)c2cccs2)cc1	-1%	u	7%	14%	0%	x
O=S(=O)(Nc1cccc(-c2ccc3nncn3n2)c1)c1ccc(Cl)s1	5%	-15%	11%	1%	-4%	8%
Cc1ccc(-n2[nH]c(C)c(/C=N/Nc3ccc([N+](=O)[O-])cc3[N+](=O)[O-])c2=O)cc1	-11%	19µM*	-21%	-11%	-8%	-63%
Cc1c(C(=O)NCCN2CCOCC2)oc2ccc(Br)cc12	u	-13%	u	21%	14%	x
CNS(=O)(=O)c1ccc(NC(=O)c2ccccn2)cc1	u	15µM*	u	2.8µM*	u	20µM*
O=C(Nc1cccc2ccccc12)c1cnccn1	21µM*	u	u	4%	-2%	u
Cc1cc(C(=O)Nc2nc3c(s2)CCCC3)no1	0.79µM*	4.8µM*	u	0.79µM*	1.6µM*	u
COC(=O)Nc1ccc(S(=O)(=O)N2CCCC(C(=O)NCC3CCCO3)C2)cc1 (stereo unspecified)	2%	x	0%	x	x	x
CCc1c(C)sc2c1CCN(C(=O)Nc1cc(C)ccc1C)C2c1ccc(OC)cc1 (stereo unspecified)	x	-2%	x	x	x	x
CCc1ccc(C(=O)N/N=C/c2ccncc2)s1	u	12µM*	u	u	18%	x
CCOC(=O)c1c(C)[nH]c(N=Nc2ccc(C)cc2)c1C	3.2µM*	3.8µM*	u	1.4µM*	1µM*	13µM*
Cc1cc(C)cc(Oc2ccc(N)cc2)c1	22%	-8%	26%	-1%	1%	13µM*
CC(C)n1c(-c2cccnc2)nc2cnccc21	-9%	3%	13µM*	-2%	1%	-8%
Cc1ccc2c(c1)C(=C(C#N)C#N)C(=O)N2CCN1CCCCC1	-1%	-2%	u	3%	0%	x
CC(C)[C@H](NC(=O)c1ccc([N+](=O)[O-])cc1Cl)C(=O)N1CCN(C/C=C/c2ccccc2)CC1	-6%	x	13µM*	x	x	x
CCN(CC)c1ccc(CNc2ccc3c(c2)ncn3C(C)(C)C)cc1	0%	u	-18%	12%	3%	x
O=C(NCc1ccc(F)cc1)c1cc2ccccc2o1	4%	-12%	24%	9%	5%	x
Cc1ccc(/C=C/C(=O)NC(=S)Nc2ccc(S(=O)(=O)Nc3cc(C)on3)cc2)cc1	-4%	9.5µM*	2%	-1%	1%	x
N#C/C(=C\c1ccccc1Cl)C(=O)Nc1ccccn1	-1%	19µM*	5%	1%	2%	x
